The source of these data is PubChem BioAssay AID624116 (National Center for Advancing Translational Sciences (NCATS), 2012).

Results filed as inconclusive are left out. A call without a number means that no potency is given here. Calls of active or inactive are those of the source. The call rests on the fitted dose curve; in most records, active means well fitted activation curve with a large enough effect; inconclusive means small, poorly fitted or top-dose-only effect; inactive means no such curve, though single readings can be large or run the other way.

This test can be described thus: qHTS Assay for Rab9 Promoter Activators: Hit Validation Using Renilla Luciferase Read-Out for Rab9. The gist of the method:
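Huh7 cells stably carrying promoter-luciferase reporter, exposed to compound for 24 h at 37 deg C. Luminescence read 10 min after adding luciferase detection reagent at room temperature.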
Background: Quantitative high-throughput screening tests each substance at several concentrations.
Potency means the concentration at half of the fitted maximal effect.

`O=C(CSc1nnc(Cc2cc(=O)[nH]c(=O)[nH]2)n1-c1ccc(Cl)cc1)NC1CCCC1`: the Potency result was “inactive”. For the compound `FC(F)(F)c1ccc(Nc2nnnc3ccccc23)cc1`, the Potency entry was “inactive”.

Take `CC(=O)c1cccc(NC(=O)N2CCOCC2)c1`: the Potency result was “inactive”. As for `O=C(Nc1nc2ccc(F)cc2s1)c1ccc(N2CCCC2=O)cc1`, the entry is “inactive”; as for `Cc1noc(/C=C/N(C)C)c1S(=O)(=O)N1CCCC(C(=O)N2CCCCC2)C1` (stereo not given), “inactive”. Turning to `Cc1ccc(C(=O)Nc2nnc(S(=O)(=O)N3CCOCC3)s2)cc1`, the Potency result is “inactive”. `NC(=O)C(=O)NN=C1C2CC3CC(C2)CC1C3`: the Potency result is “inactive”. Turning to `COc1ccccc1N(C(=O)c1snc(C(N)=O)c1N)C(C(=O)NC1CCCCC1)c1cccc(OC)c1OC` (stereo not given), the Potency is 26 µM (active). With `O=C(NCCc1c[nH]c2ccccc12)C(=O)NCC(c1ccco1)N1CCN(c2ccccc2F)CC1` (stereo not given), the Potency result was “inactive”. With `CCOC(=O)CSc1nc2cc3c(cc2cc1C#N)OCO3`, the Potency result is “inactive”. With `C=CCn1c(C)nnc1SCC(=O)Nc1nccs1`, the Potency entry is “inactive”. `Cc1ccc(NC(=O)NC(=O)c2ccccc2)cc1F`: the Potency entry was “inactive”. For the compound `Cn1c(SCc2ccccc2)nnc1-c1cnccn1`, the Potency result is “inactive”. Turning to `Cc1ccc(S(=O)(=O)/N=C(/Nc2ccccn2)c2ccc(Cl)cc2)cc1`, the Potency is 14.6 µM (active). Regarding `COC(=O)c1sccc1NC(=S)OC`, the Potency result is “inactive”. On to `CC(C)(C)NC(=S)NNC(=O)c1ccc2ncccc2c1`, for which the Potency entry was “inactive”. For the compound `Cc1ccc(C2C3=C(CC(C)(C)CC3=O)N(CCN3CCOCC3)C3=C2C(=O)CC(C)(C)C3)cc1`, the Potency is 20.7 µM (active).

`COc1ccc(NC(=S)NNC(=O)c2cccs2)cc1`: the Potency result is “inactive”. With `Cc1nc(SCC(=O)NC(=O)NC(C)(C)C)nc(C)c1C`, the Potency result is “inactive”. In the case of `COCc1cc(C)nc(N/N=C/c2ccc(-c3ccc(Cl)cc3[N+](=O)[O-])o2)c1C#N`, the Potency result was “inactive”.
